Results from PubChem BioAssay AID1159580 (chemical genetic matrix, 2015).
In all, about 5,500 compounds went through this assay and about 2,000 (36%) were called active. Roughly 18% stayed inconclusive and do not appear here. No stated cut-off is given here; in the data, active means normalized growth mostly below about 0.91 (no sharp cut-off); inconclusive means no clear call, values can overlap the other calls; inactive means mostly above about 0.92. This is one part of the list.

Assay: chemical genetic growth profiling, strain panel (AID 1159580);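 further: tested at 20 µM; growth read once vehicle control cultures reached saturation at 30 °C; 1 = growth at the plate median or of vehicle wells; lower values mean less growth of the strain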
Conditions: growth OD

Measured: normalized growth

COc1cc(-c2coc3cc(OC)c(OC)c(OC)c3c2=O)cc(OC)c1OC
inactive: S. cerevisiae deletion strains, locus YJR066W, strain TOR1, active compounds read low 0.99 | S. cerevisiae deletion strains, locus YJR075W, strain HOC1, active compounds read low 0.975 | S. cerevisiae deletion strains, locus YKL009W, strain mrt4, active compounds read low 0.98 | S. cerevisiae deletion strains, locus YKL068W, active compounds read low 0.988 | S. cerevisiae deletion strains, locus YKL085W, strain MDH1 (second series), active compounds read low 0.973 | S. cerevisiae deletion strains, locus YKL085W, strain MDH1, active compounds read low 0.973 | S. cerevisiae deletion strains, locus YKL160W, strain elf1, active compounds read low 0.994 | S. cerevisiae deletion strains, locus YKR001C, strain vps1, active compounds read low 1.02 | S. cerevisiae deletion strains, locus YKR026C, strain gcn3, active compounds read low 0.997 | S. cerevisiae deletion strains, locus YKR091W, strain srl3, active compounds read low 1 | S. cerevisiae deletion strains, locus YLL001W, strain dnm1, active compounds read low 0.96 | S. cerevisiae deletion strains, locus YLL026W, active compounds read low 0.996 | S. cerevisiae deletion strains, locus YLL041C, strain sdh2, active compounds read low 0.996 | S. cerevisiae deletion strains, locus YLR027C, strain aat2, active compounds read low 1.01 | S. cerevisiae deletion strains, locus YLR039C, strain RIC1, active compounds read low 1 | S. cerevisiae deletion strains, locus YLR058C, strain SHM2, active compounds read low 0.99 | S. cerevisiae deletion strains, locus YLR102C, strain apc9, active compounds read low 1 | S. cerevisiae deletion strains, locus YLR113W, strain HOG1, active compounds read low 0.98 | S. cerevisiae deletion strains, locus YLR221C, strain rsa3, active compounds read low 0.997 | S. cerevisiae deletion strains, locus YLR258W, strain gsy2, active compounds read low 0.989 | S. cerevisiae deletion strains, locus YLR262C, strain YPT6 (second series), active compounds read low 0.972 | S. cerevisiae deletion strains, locus YLR262C, strain YPT6, active compounds read low 1.01 | S. cerevisiae deletion strains, locus YLR268W, strain sec22, active compounds read low 1.03 | S. cerevisiae deletion strains, locus YLR320W, strain mms22, active compounds read low 1.01 | S. cerevisiae deletion strains, locus YLR330W, strain CHS5, active compounds read low 0.998 | S. cerevisiae deletion strains, locus YLR342W, strain FKS1 (second series), active compounds read low 1.08 | S. cerevisiae deletion strains, locus YLR342W, strain FKS1, active compounds read low 1.01 | S. cerevisiae deletion strains, locus YLR357W, strain rsc2, active compounds read low 0.953 | S. cerevisiae deletion strains, locus YLR370C, strain arc18, active compounds read low 0.997 | S. cerevisiae deletion strains, locus YLR371W, strain rom2, active compounds read low 1.01 | S. cerevisiae deletion strains, locus YLR384C, strain iki3, active compounds read low 0.982 | S. cerevisiae deletion strains, locus YLR418C, strain cdc73, active compounds read low 0.984 | S. cerevisiae deletion strains, locus YML016C, strain PPZ1, active compounds read low 1 | S. cerevisiae deletion strains, locus YML032C, strain rad52, active compounds read low 1.01 | S. cerevisiae deletion strains, locus YML120C, strain ndi1, active compounds read low 0.997 | S. cerevisiae deletion strains, locus YML124C, strain tub3, active compounds read low 0.989 | S. cerevisiae deletion strains, locus YMR058W, strain fet3, active compounds read low 1.01 | S. cerevisiae deletion strains, locus YMR078C, strain ctf18, active compounds read low 1.01 | S. cerevisiae deletion strains, locus YMR125W, strain sto1, active compounds read low 0.992 | S. cerevisiae deletion strains, locus YMR129W, active compounds read low 0.989 | S. cerevisiae deletion strains, locus YMR205C, strain PFK2, active compounds read low 1.01 | S. cerevisiae deletion strains, locus YMR223W, strain ubp8, active compounds read low 0.998 | S. cerevisiae deletion strains, locus YMR231W, strain pep5, active compounds read low 0.987 | S. cerevisiae deletion strains, locus YMR307W, strain GAS1, active compounds read low 1.13 | S. cerevisiae deletion strains, locus YNL067W, strain RPL9B, active compounds read low 0.973 | S. cerevisiae deletion strains, locus YNL071W, strain lat1, active compounds read low 1 | S. cerevisiae deletion strains, locus YNL183C, strain NPR1, active compounds read low 0.984 | S. cerevisiae deletion strains, locus YNL209W, strain ssb2, active compounds read low 1 | S. cerevisiae deletion strains, locus YNL233W, strain BNI4, active compounds read low 0.982 | S. cerevisiae deletion strains, locus YNL248C, strain rpa49, active compounds read low 0.983 | S. cerevisiae deletion strains, locus YNL250W, strain rad50, active compounds read low 0.944 | S. cerevisiae deletion strains, locus YNL271C, strain bni1, active compounds read low 0.995 | S. cerevisiae deletion strains, locus YNL298W, strain CLA4, active compounds read low 0.996 | S. cerevisiae deletion strains, locus YNL307C, strain MCK1, active compounds read low 1 | S. cerevisiae deletion strains, locus YNL322C, strain KRE1 (second series), active compounds read low 0.998 | S. cerevisiae deletion strains, locus YNR049C, strain mso1, active compounds read low 1 | S. cerevisiae deletion strains, locus YNR052C, strain pop2, active compounds read low 0.977 | S. cerevisiae deletion strains, locus YOL012C, strain htz1 1.11 | S. cerevisiae deletion strains, locus YOL147C, strain pex11, active compounds read low 0.998 | S. cerevisiae deletion strains, locus YOR001W, strain rrp6, active compounds read low 0.997 | S. cerevisiae deletion strains, locus YOR061W, strain CKA2, active compounds read low 1.01 | S. cerevisiae deletion strains, locus YOR069W, strain VPS5, active compounds read low 0.989 | S. cerevisiae deletion strains, locus YOR070C, strain gyp1, active compounds read low 0.991 | S. cerevisiae deletion strains, locus YOR080W, strain dia2, active compounds read low 0.995 | S. cerevisiae deletion strains, locus YOR083W, strain WHI5, active compounds read low 0.996 | S. cerevisiae deletion strains, locus YOR106W, strain vam3, active compounds read low 0.988 | S. cerevisiae deletion strains, locus YOR136W, strain idh2, active compounds read low 0.993 | S. cerevisiae deletion strains, locus YOR144C, strain elg1, active compounds read low 0.997 | S. cerevisiae deletion strains, locus YOR184W, strain ser1, active compounds read low 1.08 | S. cerevisiae deletion strains, locus YOR231W, strain MKK1, active compounds read low 1.04 | S. cerevisiae deletion strains, locus YOR265W, strain rbl2, active compounds read low 1.01 | S. cerevisiae deletion strains, locus YOR270C, strain vph1, active compounds read low 1.01 | S. cerevisiae deletion strains, locus YOR290C, strain snf2, active compounds read low 1.01 | S. cerevisiae deletion strains, locus YOR316C, strain cot1, active compounds read low 0.99 | S. cerevisiae deletion strains, locus YPL051W, strain arl3, active compounds read low 0.994 | S. cerevisiae deletion strains, locus YPL055C, strain LGE1, active compounds read low 1.03 | S. cerevisiae deletion strains, locus YPL078C, strain atp4, active compounds read low 0.998 | S. cerevisiae deletion strains, locus YPL106C, strain sse1, active compounds read low 0.984 | S. cerevisiae deletion strains, locus YPL240C, strain hsp82, active compounds read low 1 | S. cerevisiae deletion strains, locus YPL256C, strain CLN2, active compounds read low 1.03 | S. cerevisiae deletion strains, locus YPR119W, strain clb2, active compounds read low 0.975 | S. cerevisiae deletion strains, locus YPR141C, strain kar3, active compounds read low 0.972 | S. cerevisiae deletion strains, locus YPR163C, strain tif3, active compounds read low 1 | S. cerevisiae deletion strains, locus YPR167C, strain met16, active compounds read low 0.995 | S. cerevisiae deletion strains, strain wtn01, active compounds read low 1.03 | S. cerevisiae strains, strain wild type, active compounds read low 1.02
